{"source": "PubChem BioAssay (NCI)", "note": "About 83,000 compounds went through this panel and 20% of them were active in at least one assay; those are over-represented in the sample as a whole.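 In brief: 96-well plates, 48 h treatment, single concentration, percent growth endpoint.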 Activity calls are given as the source filed them. The calls were made as follows: active = growth percent below 10; inactive = the rest."}
{"system": "HL-60(TB) leukemia", "assay": "NCI-60 one-dose screen, 48 h (100 = growth as untreated, 0 = no growth, -100 = all killed)", "settings": "10 µM unless noted"}
{"smiles": "COc1ccc(-c2cc(C(=O)N=Nc3c(O)[nH]c4ccc(Br)cc34)c3ccccc3n2)cc1", "growth": "21.1% (inactive)"}
{"smiles": "COc1c(B(O)O)cc(F)cc1-c1nc2ccc3[nH]ncc3c2c2c1COCC2", "growth": "22.5% (inactive)"}
{"smiles": "COc1c(F)ccc(C(=O)Nc2ccc3nc(NC(=O)C4CCCN(S(=O)(=O)c5ccc(C#N)cc5)C4)sc3c2)c1F", "note": "(configuration not stated)", "growth": "115% (inactive)"}
{"smiles": "CCCS(=O)(=O)N1CCCC(C(=O)Nc2nc3ccc(NC(=O)c4ccc(F)c(OC)c4F)cc3s2)C1", "note": "(configuration not stated)", "growth": "27.3% (inactive)"}
{"smiles": "CC(C)C1=C[C@@]23CC[C@@H]4[C@](C)(CCC[C@]4(C)C(=O)NCc4ccccc4)[C@H]2C[C@@H]1[C@H]1C(=O)CCC(=O)[C@H]13", "growth": "53.5% (inactive)"}
{"smiles": "COc1ccc(-c2cc(-c3cc(C(=O)c4ccccc4)n4ccc(C)cc34)nc(N)c2C#N)cc1", "growth": "99.7% (inactive)"}
{"smiles": "O=C(Nc1nc2ccc([N+](=O)[O-])cc2s1)Nc1ccccc1F", "growth": "-8.08% (active)"}
{"smiles": "CC(=O)c1ccc(Nc2nc(SC(C)C)nc(-c3ccccc3)c2C#N)cc1", "growth": "93.6% (inactive)"}
{"smiles": "COc1ccc2[nH]c(O)c(N=Nc3nc(-c4ccc(C#N)cc4)cs3)c2c1", "growth": "84.4% (inactive)"}
{"smiles": "Oc1ccc(Cl)c(Nc2ncnc3c2cnn3CC(Cl)c2ccc(Br)cc2)c1", "note": "(configuration not stated)", "growth": "80.5% (inactive)"}
{"smiles": "N#CC1=C(c2cccs2)Nc2c(c(-c3ccccc3)nn2-c2ccccc2)C12C(=O)Nc1ccccc12", "note": "(configuration not stated)", "growth": "0.7% (active)"}
{"smiles": "COCOc1cc2oc(C(=O)N[C@@H](Cc3ccccc3)C(O)C(=O)NCc3ccccc3)c(C)c(=O)c2cc1OCOC", "note": "(some centres not stated)", "growth": "96.5% (inactive)"}
